Data published in PubChem BioAssay (EPA / NIEHS).
Records with an inconclusive call do not appear. Active and inactive are the calls of the source. How the source made its calls: active means hit-call score of the fitted dose curve at least 0.9, where 1 is the maximum; inconclusive means response in the unintended direction; inactive means score below 0.9.

Tests used:
[1] = TOX21_p53_BLA_p2_viability: Viability Assessment in the Tox21 HCT-116 p53 Agonism Beta-lactamase Assay, Phase 2 (AID 2283591);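 further: compound exposure lasted 16 h at 37 °C; actives lower the ATP signal meaning cytotoxicity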
Method in brief: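 HCT116 p53-bla cells, 4000/well, dosed after 5 h plating (217-fold dilution of DMSO stocks) and incubated 16 h at 37C. Viability taken as cellular ATP by CellTiter-Glo luminescence after 30 min RT; signal loss marks cytotoxicity.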

[2] = TOX21_p53_BLA_p4_viability: Viability Assessment in the Tox21 HCT-116 p53 Agonism Beta-lactamase Assay, Phase 4 (AID 2283597);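 further: hits lower the luminescence signal meaning cytotoxicity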
Method in brief: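 Cells plated, 5 h pre-incubation; DMSO compounds pinned (217-fold dilution); 16 h, 37C/5% CO2; CCF4-AM 2 h RT; CellTiter-Glo 30 min RT; luminescence read.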

[3] = target: Cellular tumor antigen p53 (Homo sapiens) (UniProt P04637); assay: TOX21_p53_BLA_p5_ratio: Tox21 HCT-116 p53 Agonism Beta-lactamase Assay, Ratio, Phase 5 (AID 2283599)
Sequence of Cellular tumor antigen p53 (Homo sapiens) (P04637 whole entry, looked up): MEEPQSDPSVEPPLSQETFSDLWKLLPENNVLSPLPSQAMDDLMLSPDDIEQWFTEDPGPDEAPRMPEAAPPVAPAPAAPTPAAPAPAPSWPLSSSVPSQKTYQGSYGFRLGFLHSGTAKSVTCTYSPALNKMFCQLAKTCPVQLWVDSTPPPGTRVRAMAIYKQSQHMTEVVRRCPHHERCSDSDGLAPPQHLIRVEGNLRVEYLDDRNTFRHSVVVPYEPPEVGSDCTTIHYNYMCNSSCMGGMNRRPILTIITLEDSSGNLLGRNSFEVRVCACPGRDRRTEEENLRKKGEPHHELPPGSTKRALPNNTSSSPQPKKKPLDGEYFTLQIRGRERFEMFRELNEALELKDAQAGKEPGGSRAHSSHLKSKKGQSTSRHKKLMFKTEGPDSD
Method in brief: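 HCT-116 p53-bla cells (4000/well) plated 5 h, dosed with compound (217-fold DMSO dilution) for 16 h at 37 C; CCF4-AM substrate 2 h at room temperature. Activity is the 460/530 nm emission ratio (405 nm excitation), fitted in gain-of-signal direction versus DMSO.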

[4] = TOX21_p53_BLA_p5_viability: Viability Assessment in the Tox21 HCT-116 p53 Agonism Beta-lactamase Assay, Phase 5 (AID 2283600)
Method in brief: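 4000 cells/well; 5 h pre-incubation; DMSO compounds pin-transferred, 217-fold dilution; 16 h, 37C/5% CO2; CCF4-AM 2 h RT; CellTiter-Glo 30 min RT; luminescence.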

[5] = target: Cellular tumor antigen p53 (Homo sapiens) (UniProt P04637); assay: TOX21_p53_BLA_p4_ratio: Tox21 HCT-116 p53 Agonism Beta-lactamase Assay, Ratio, Phase 4 (AID 2283601)
Method in brief: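 HCT-116 p53 beta-lactamase reporter cells (4000/well) preincubated 5 h, then compound (217-fold dilution of DMSO stock) for 16 h at 37C. CCF4-AM substrate added 2 h at room temperature; 460/530 nm emission ratio fitted upward versus DMSO.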

[6] = target: Cellular tumor antigen p53 (Homo sapiens) (UniProt P04637); assay: TOX21_p53_BLA_p3_ratio: Tox21 HCT-116 p53 Agonism Beta-lactamase Assay, Ratio, Phase 3 (AID 2283596)
Method in brief: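 HCT116 p53-bla cells (4000/well) given compound in DMSO (217-fold dilution) after 5 h, incubated 16 h at 37C. CCF4-AM substrate 2 h at room temperature; 460/530 nm emission ratio, gain fitted against DMSO.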

[7] = target: Estrogen receptor (Homo sapiens) (UniProt P03372); assay: CCTE_Deisenroth_AIME_96WELL_LUC_Active: CCTE's 96-well Estrogen Receptor Transactivation Assay with AIME metabolic competence (ERTA luciferase; metabolism positive), Deisenroth Lab (AID 2284023)
Sequence of Estrogen receptor (Homo sapiens) (P03372 whole entry, looked up): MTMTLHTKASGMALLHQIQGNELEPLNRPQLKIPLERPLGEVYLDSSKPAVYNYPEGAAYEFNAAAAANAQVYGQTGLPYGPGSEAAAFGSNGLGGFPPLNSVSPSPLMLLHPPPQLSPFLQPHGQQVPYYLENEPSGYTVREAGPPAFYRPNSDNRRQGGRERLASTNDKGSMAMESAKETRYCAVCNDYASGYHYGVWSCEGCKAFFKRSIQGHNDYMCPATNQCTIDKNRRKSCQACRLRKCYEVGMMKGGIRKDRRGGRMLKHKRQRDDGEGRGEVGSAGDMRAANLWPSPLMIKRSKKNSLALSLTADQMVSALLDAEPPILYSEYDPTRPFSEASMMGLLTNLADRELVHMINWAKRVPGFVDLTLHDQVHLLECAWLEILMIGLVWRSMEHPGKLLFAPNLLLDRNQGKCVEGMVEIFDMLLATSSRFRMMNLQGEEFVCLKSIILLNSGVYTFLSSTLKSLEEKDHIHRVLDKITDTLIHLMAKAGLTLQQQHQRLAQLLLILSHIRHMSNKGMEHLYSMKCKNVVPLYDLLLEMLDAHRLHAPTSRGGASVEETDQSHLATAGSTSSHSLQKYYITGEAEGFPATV
Method in brief: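 Chemicals pre-incubated 2 h with alginate-immobilized phenobarbital/beta-naphthoflavone-induced male Sprague Dawley rat liver S9, then medium transferred to VM7Luc4E2 cells for 24 h luciferase read-out. 10-point series 0.002 - 200 uM; fitted relative to 17beta-estradiol.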

[8] = target: Estrogen receptor (Homo sapiens) (UniProt P03372); assay: CCTE_Deisenroth_AIME_96WELL_LUC_Inactive: CCTE's 96-well Estrogen Receptor Transactivation Assay without AIME metabolic competence (ERTA luciferase; metabolism negative), Deisenroth Lab (AID 2284025)
Method in brief: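 VM7Luc4E2 breast cells, luciferase read 24 h after dosing with medium pre-incubated 2 h on alginate-water lids (metabolism negative). 10-point series 0.002–200 uM, single technical replicate, n≥4; fit relative to 17beta-estradiol.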

[9] = CCTE_Deisenroth_AIME_96WELL_CTox_Active: Cytotoxicity Assessment (CTOX) in CCTE's 96-well Estrogen Receptor Transactivation Assay with AIME metabolic competence (metabolism positive), Deisenroth Lab (AID 2284028)
Method in brief: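 Chemicals (0.002–200 uM) were first incubated 2 h with alginate-immobilized phenobarbital/beta-naphthoflavone-induced male rat liver S9; conditioned medium then went onto VM7Luc4E2 cells for 24 h, with viability read by protease-substrate fluorescence, fitted bidirectionally.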

[10] = CCTE_Deisenroth_AIME_96WELL_CTox_Inactive: Cytotoxicity Assessment (CTOX) in CCTE's 96-well Estrogen Receptor Transactivation Assay without AIME metabolic competence (metabolism negative), Deisenroth Lab (AID 2284029)
Method in brief: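 Chemicals (0.002 - 200 uM, 10 points) incubated 2 h with alginate-water microspheres (no S9), then medium moved onto VM7Luc4E2 cells for 24 h. Viability by protease-substrate cleavage to fluorescent probe; bidirectional fitting.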

Measured: AC50

O=C1OC(=O)C2CCCCC12 (stereo not drawn)
inactive: [1] | [2] | [3]

C1CCC2=NCCCN2CC1
inactive: [1] | [2] | [3] | [4]

CC(=O)N=c1sc(S(N)(=O)=O)nn1C
inactive: [1] | [2] | [3] | [4] | [5]

CCn1cc(C(=O)O)c(=O)c2cnc(N3CCNCC3)nc21
inactive: [1] | [6] | [5]

Cc1c(N)cccc1[N+](=O)[O-]
inactive: [1] | [2] | [3] | [4]

CN1CCCC(n2nc(Cc3ccc(Cl)cc3)c3ccccc3c2=O)CC1 (stereo not drawn)
inactive: [1] | [2]

c1cnc(N2CCN(Cc3ccc4c(c3)OCO4)CC2)nc1
inactive: [1] | [2]

O=C(CN1CCN(Cc2ccc3c(c2)OCO3)CC1)N1c2ccccc2Sc2ccccc21
inactive: [1] | [2] | [3] | [4] | [5]

C(=C\c1ccccc1)/c1ccccc1
active: [7] 18 µM | [8] 44.6 µM
inactive: [1] | [6] | [4] | [9] | [10]

CC(C)(Sc1cc(C(C)(C)C)c(O)c(C(C)(C)C)c1)Sc1cc(C(C)(C)C)c(O)c(C(C)(C)C)c1
inactive: [1] | [2] | [3] | [4]

COc1cc2nc(N3CCN(C(=O)C4CCCO4)CC3)nc(N)c2cc1OC (stereo not drawn)
inactive: [1] | [2] | [3] | [4] | [5]

Cc1cscn1
inactive: [1] | [2]

O=C(CCC1CCN(Cc2ccccc2)CC1)c1ccc2c(c1)NCCCC2
inactive: [1] | [2] | [3] | [4] | [5]

CCOC(=O)NCCC[Si](OCC)(OCC)OCC
inactive: [1] | [2] | [4]

COc1ccccc1OCCNCC(O)COc1cccc2[nH]c3ccccc3c12 (stereo not drawn)
active: [2] 36.8 µM | [5] 41.9 µM
inactive: [1] | [3] | [4]

NS(=O)(=O)c1cc2c(cc1Cl)NC(CSCc1ccccc1)=NS2(=O)=O
inactive: [1] | [3]

CC(C)(c1cc(Br)c(OCC(Br)CBr)c(Br)c1)c1cc(Br)c(OCC(Br)CBr)c(Br)c1 (stereo not drawn)
inactive: [1] | [3]

CS(=O)(=O)c1ccc([C@@H](O)[C@@H](CF)NC(=O)C(Cl)Cl)cc1
inactive: [1] | [3]

Nc1c(NC/C=C\COc2cc(CN3CCCCC3)ccn2)c(=O)c1=O
inactive: [1] | [3]

CNCCCN1c2ccccc2CCc2ccccc21
inactive: [1] | [2] | [4] | [5]

c1ccc(COCc2ccccc2)cc1
inactive: [1] | [2] | [3] | [5]

CCC(C)(C)C(=O)O
inactive: [1] | [2] | [4] | [5]

CC1(C)[C@@H](OC(=O)CCC(=O)O)CC[C@]2(C)[C@H]3C(=O)C=C4[C@@H]5C[C@@](C)(C(=O)O)CC[C@]5(C)CC[C@@]4(C)[C@]3(C)CC[C@@H]12
inactive: [1] | [3] | [4]

CC(C)(C)C(=O)Oc1ccc(S(=O)(=O)Nc2ccccc2C(=O)NCC(=O)O)cc1
inactive: [1] | [2] | [4] | [5]

CN1C(C)(C)CCCC1(C)C
inactive: [1] | [3] | [4]

O=C(O)c1ccc(CO)o1
inactive: [1] | [2] | [4] | [5]

OC1OC[C@@H](O)[C@H](O)[C@@H]1O (stereo partly drawn)
inactive: [1] | [2] | [5]

Nc1nc2c(ncn2CCC(CO)CO)c(=O)[nH]1
inactive: [1] | [2] | [4]

CC(C)CNCC(C)C
inactive: [1] | [3] | [4] | [5]

CC(=O)N(CC(C)C(=O)O)c1c(I)cc(I)c(N)c1I (stereo not drawn)
inactive: [1] | [2] | [3] | [5]

O=P(O)(O)C(O)(Cc1cnc2ccccn12)P(=O)(O)O
inactive: [1] | [3]

CC(C)=CCC/C(C)=C/CC/C(C)=C/CCC(=O)OC/C=C(\C)CCC=C(C)C
inactive: [1] | [2] | [5]

C[C@]12CCC(=O)C=C1CC[C@@H]1[C@@H]2[C@@H](O)C[C@@]2(C)[C@H]1CC[C@]2(O)C(=O)COC(=O)CCC(=O)O
inactive: [1] | [2] | [4] | [5]

CC(=O)CC(c1ccc([N+](=O)[O-])cc1)c1c(O)c2ccccc2oc1=O (stereo not drawn)
inactive: [1] | [2] | [3] | [5]

CCCNCC(O)COc1ccccc1C(=O)CCc1ccccc1 (stereo not drawn)
inactive: [1] | [2] | [4]
